# Reference: the supplement of paper PMC11219838
# Values without a mark were called inactive.
# Assays:
# Details in all cases: 60 µM; 5 days; temperature: 20 °C
# Meloidogyne hapla J2 = assay: proportion of mobile M. hapla J2 relative to DMSO control (fraction of DMSO control); higher = more viable, less nematicidal, active = 0.7 or less
# In short: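 Sealed 96-well plates, each well holding around 25 M. hapla J2 in distilled water with compound pinned to 60 µM final (0.6% v/v DMSO), were shaken at 200 rpm for 5 days at 20 °C. Then 2 µL of 1 M NaOH was added to each well. Microscope-scored mobility was normalised to the mean of DMSO-only wells from the same plate. Eight such wells were on each plate, and the two biological replicates were averaged.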
# [1] = system: Caenorhabditis elegans dauer (daf-2(e1370)); assay: proportion of mobile C. elegans dauer larvae relative to DMSO control (fraction of DMSO control); higher = more viable, less nematicidal, active = 0.63 or less; extreme values may be limits of the assay
# In short: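 Synchronized C. elegans daf-2(e1370) larvae were held at 25 °C for 48 h on MYOB plates with E. coli OP50 to form dauers, and about 20 dauers were added per 96-well well in liquid NGM. Compound was pinned to 60 µM final (0.6% v/v DMSO), and sealed plates were shaken at 200 rpm for 5 days at 20 °C. The proportion of mobile worms was scored under a dissection microscope relative to DMSO controls and averaged over two biological replicates.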
# Ditylenchus dipsaci = assay: proportion of mobile D. dipsaci (mixed stage) relative to DMSO control (fraction of DMSO control); higher = more viable, less nematicidal, active = 0.86 or less; extreme values may be limits of the assay
# In short: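 Mobility, expressed relative to DMSO controls, is the mean of two biological replicates. The test organisms were D. dipsaci grown on pea plants in Gamborg B-5 agar and extracted into water by filter funnel, with about 20 added per well of a 96-well plate in distilled water. Compound was pinned to 60 µM final (0.6% v/v DMSO), plates were sealed and shaken at 200 rpm for 5 days at 20 °C, and mobile worms were scored under a microscope once 2 µL 1 M NaOH had been added.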
SMILES,proportion of mobile M. hapla J2 (Meloidogyne hapla J2),proportion of mobile C. elegans dauer larvae [1],proportion of mobile D. dipsaci (Ditylenchus dipsaci)
COc1ccccc1CC(=O)Nc1ccc(-c2noc(-c3ccccc3C)n2)cc1,0.743,1,1
Cc1ccc(-c2nc(-c3cccnc3)no2)cc1Cl,1.02,1,1
COc1ccc(OC(C)c2nc(-c3cccnc3)no2)cc1 (centres undefined),0.966,1,1
CCOc1ccccc1NC(=O)CSc1nnc(-c2ccco2)o1,1.01,1,1
COc1ccc(CCC(=O)Nc2ccc(-c3noc(-c4ccc(F)cc4)n3)cc2)cc1,0.746,1,1
CCOC(=O)c1ccc(OCc2nc(-c3cccs3)no2)cc1,1.1,1,1
COc1ccc(-c2nnc(SCC(=O)c3ccc4ccccc4c3)o2)cc1,1.03,1,1
Cc1cccc(-c2noc(COc3ccc(Cl)cc3C)n2)c1,0.925,1,1
Clc1ccccc1-c1noc(-c2cccnc2)n1,0.883,1,1
Fc1ccc(-c2nc(-c3cccc(C(F)(F)F)c3)no2)cc1,0.939,1,1
COc1ccccc1-c1nnc(SCC(=O)Nc2ccc(F)cc2)o1,0.995,1,1
Cc1ccccc1CSc1nnc(-c2ccccc2)o1,1.02,1,1
Clc1ccc(CSc2nnc(-c3ccc(Cl)cc3)o2)cc1,0.914,1,1
COc1ccc(-c2noc(COc3ccc(C)cc3Br)n2)cc1,1.01,1,1
O=C(CSc1nnc(-c2ccccc2Cl)o1)Nc1ccc(F)cc1,0.896,1,1
CC(C)(C)C(=O)Nc1ccccc1-c1nc(-c2ccncc2)no1,1,1,1
CCOc1nc(-c2ccccc2)ccc1-c1noc(-c2ccccc2F)n1,0.926,1,1
Clc1ccc(CSc2nnc(-c3ccccn3)o2)cc1,0.835,1,1
COc1ccc(-c2nnc(SCC(=O)Nc3ccc(Cl)cc3C)o2)cc1,0.709,1,1
CCOc1ccc(-c2nc(-c3ccc(C)cc3)no2)cc1,0.966,0.5 (active),1
Cc1ccc(-c2noc(COc3ccc(Cl)c(C)c3)n2)cc1,0.905,1,1
Cc1ccccc1-c1nnc(SCc2ccccc2)o1,0.986,1,1
CC(Oc1ccc(Br)cc1)c1nc(-c2ccncc2)no1 (centres undefined),0.719,0 (active),1
Cc1cc(OCc2nc(-c3ccc(NC(=O)c4ccc5c(c4)OCO5)cc3)no2)ccc1Cl,0.843,1,1
COc1ccc(-c2nnc(SCC(=O)Nc3c(F)cc(F)cc3Br)o2)cc1,1.03,1,1

SMILES,proportion of mobile M. hapla J2 (Meloidogyne hapla J2),proportion of mobile C. elegans dauer larvae [1],proportion of mobile D. dipsaci (Ditylenchus dipsaci)
c1coc(-c2nc(-c3cccs3)no2)c1,1.01,1,1
COc1ccc(-c2nc(-c3ccccc3Cl)no2)cc1,0.964,1,1
c1ccc(CSc2nnc(-c3ccccc3)o2)cc1,1.04,1,0.864
O=C(c1ccccc1-c1nc(-c2ccccc2Cl)no1)N1CCCCC1,0.932,1,1
Cc1ccc(-c2noc(-c3ccccc3C(=O)N3CCC(C)CC3)n2)cc1,0.999,1,1
Clc1ccc(-c2noc(-c3cccnc3)n2)cc1,1,0.452 (active),1
COc1ccccc1NC(=O)c1ccccc1-c1nc(-c2ccc(Cl)cc2)no1,0.78,1,1
Cc1ccc(OCc2nc(-c3ccccc3)no2)cc1C,1.1,1,1
COc1ccccc1-c1noc(-c2ccccc2F)n1,0.91,1,1
Fc1ccc(-c2noc(COc3cccc(Cl)c3)n2)cc1,0.908,1,1
COc1cccc(OCc2nc(-c3cccc(Br)c3)no2)c1,0.999,1,1
Brc1ccc(-c2noc(-c3ccco3)n2)cc1,1.01,0 (active),0.875
CCOc1cc(-c2noc(-c3ccncc3)n2)ccc1OC,0.745,1,1
COc1nc(-c2ccc(C)cc2)ccc1-c1noc(-c2cccc(C)c2)n1,0.949,1,1
COc1ccccc1-c1nc(-c2ccc(C)cc2)no1,1.01,1,1
Ic1ccc(CSc2nnc(-c3ccccc3)o2)cc1,0.991,1,1
O=C(CSc1nnc(-c2ccccc2Cl)o1)Nc1ccccn1,0.946,1,1
Cc1cccc(-c2noc(-c3cc(Cl)ccc3Cl)n2)c1,1.08,1,1
O=C(Nc1ccc(-c2noc(COc3ccccc3)n2)cc1)c1ccc(F)cc1,1.03,1,1
COc1ccc(Cl)cc1-c1nc(-c2ccc3c(c2)OCO3)no1,0.957,1,1
CC(C)(C)NC(=O)c1ccccc1-c1nc(-c2ccccc2)no1,0.886,1,1
Clc1ccc(SCc2nc(-c3cccnc3)no2)cc1,0.938,0.156 (active),1
CC(C)(C)c1ccc(OCc2nc(-c3ccccc3)no2)cc1,0.987,1,1
COc1ccc(Cl)cc1-c1noc(-c2ccccc2C)n1,0.93,1,1
Cc1cccc(-c2noc(-c3ccc4c(c3)OCO4)n2)c1,0.974,1,1

SMILES,proportion of mobile M. hapla J2 (Meloidogyne hapla J2),proportion of mobile C. elegans dauer larvae [1],proportion of mobile D. dipsaci (Ditylenchus dipsaci)
COC(=O)c1ccc(NC(=O)CSc2nnc(-c3ccc(Cl)cc3Cl)o2)cc1,0.929,1,1
Cc1cccc(-c2noc(COc3ccc(C)cc3C)n2)c1,1.09,1,1
Cc1cnc(NC(=O)CSc2nnc(-c3cccc(Cl)c3)o2)s1,0.97,1,0.9
Cc1cccc(-c2nnc(SCC(=O)NC(C)c3ccccc3)o2)c1 (centres undefined),0.89,1,1
Clc1cc(Br)ccc1OCc1nc(-c2ccccc2)no1,0.818,1,1
CC(=O)Nc1cccc(-c2nnc(SCc3ccccc3)o2)c1,0.976,1,1
O=C(CSc1nnc(-c2ccccc2)o1)Nc1cccc(F)c1,0.853,1,1
Brc1ccc(-c2nc(-c3ccc4c(c3)OCO4)no2)cc1,1.03,1,1
Cc1ccc(-c2nc(C3CCCCC3)no2)cc1,1.01,1,1
O=C(CSc1nnc(-c2ccccc2)o1)Nc1ccc2ccccc2c1,1.01,1,1
Clc1ccc(-c2nc(-c3ccncc3)no2)cc1Cl,0.987,1,1
CCOc1ccccc1-c1nc(-c2ccc(F)cc2)no1,1.06,1,1
CC(C)c1ccc(OCc2nc(-c3ccccn3)no2)cc1,1.01,1,1
COc1cccc(-c2noc(COc3ccc(C)cc3)n2)c1,0.769,1,1
O=C(CSc1nnc(-c2ccc(Cl)cc2)o1)Nc1nccs1,0.917,1,1
Cc1ccccc1OCc1nc(-c2cccc(NC(=O)c3ccco3)c2)no1,1.03,1,1
Brc1ccc(-c2noc(-c3cccs3)n2)cc1,0.884,0.383 (active),1
O=C(CSc1nnc(-c2cccnc2)o1)c1ccc(Br)cc1,1.04,1,1
CCC(=O)Nc1ccccc1-c1nc(-c2cccnc2)no1,1.02,1,1
Cc1ccc(-c2noc(-c3ccc(Br)o3)n2)s1,0.965,1,1
COc1ccc(-c2noc(CSc3nc4cc(C)ccc4[nH]3)n2)cc1,0.861,1,1
O=C(CSc1nnc(-c2ccco2)o1)Nc1cccc(Cl)c1Cl,0.866,1,1
Cc1ccc(NC(=O)CSc2nnc(-c3ccco3)o2)cc1Br,1.03,1,1
